Bioassay records deposited in PubChem by The Scripps Research Institute Molecular Screening Center.
TTR transcr act – TTR transcription activators in neuroblastoma reporter cells, primary screen, cell-based, luminescence, SH-SY5Y, TTR promoter Gaussia luciferase; AID 1117267, 2014; 100% = recombinant luciferase protein wells; activation, % at 16.7 µM; 1.3% of 92,000 active;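 active = activation above the mean of all tested compounds plus 3 SD, cut at about 9.5% in these data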;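 note: cells exposed to compounds for one day before reading; 0% = median of all test compound wells on the plate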
HuH7 TTR inh – TTR promoter reporter inhibitors in hepatoma cells, counter-screen for TTR transcription activator project, cell-based, luminescence, HuH7 hepatoma | shares compounds with TTR transcr act | HuH7 TTR promoter-Gaussia luciferase reporter | inhibition, % at 16.7 µM | 4% of 1,100 active | AID 1117279, 2014;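 active = average inhibition above the solvent-only control wells' mean plus 3 SD, cut at about 15% in these data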;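 note: 0% = cells with DMSO only and 100% = cells with inhibitor control FD; inhibitors lower well luminescence so higher value means more inhibition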
TTR up confirm – TTR transcription activators, retest, confirmation, cell-based, luminescence, SH-SY5Y, triplicate; shares compounds with TTR transcr act; SHSY5Y TTR promoter Gaussia luciferase; 100% = purified Lucia enzyme wells, no cells; activation, % at 16.7 µM; 1,100 tested, under 10 active;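 active = mean activation above a set limit taken from the earlier primary screen, cut at about 11% in these data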;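 note: 0% = DMSO-treated cells and 100% = recombinant Lucia luciferase without cells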
* hit, by the source's call; ! = not confirmed by another sample. The sample as a whole holds a higher share of hits than the screen did.

For CCOc1ccccc1N(CC(=O)NCCSc1ccccn1)S(=O)(=O)c1ccccc1 the results were TTR transcr act 1.
`Cc1ccc(-n2c(O)c(C=NC3CCS(=O)(=O)C3)c3ccccc3c2=O)cc1C` (stereo not drawn) gave TTR transcr act 0.
`C/C(=N\NC(=O)Cc1cccn1C)c1ccc2ccccc2c1` gave TTR transcr act 11*, HuH7 TTR inh -20 and TTR up confirm 0.
`COC(=O)[C@@]1(C)[C@H]2C(=O)N(Cc3ccccc3)C(=O)[C@H]2[C@H]2CN(C)C(=NC3CCCCC3)N21` gave TTR transcr act 5.
Screening COc1ccc2oc(C(=O)OCC(=O)N3CCC(C)CC3)c(C)c2c1 returned TTR transcr act -2.
CN(C)C=Nc1nonc1-c1ccccc1 was read as TTR transcr act 11*, HuH7 TTR inh -8 and TTR up confirm 0.
Screening OC(CNCCNc1ncccc1C(F)(F)F)Cn1ccc2ccccc21 (stereo not drawn) returned TTR transcr act -1.
For C[C@@H]1CN([C@@H](C)CO)S(=O)(=O)c2ccc(Br)cc2O[C@H]1CN(C)Cc1ccccc1F the results were TTR transcr act -1.
For Cc1ccc(S(=O)(=O)N2CC(O)CC2C(=O)NCc2ccc3c(c2)OCO3)cc1 (stereo not drawn) the results were TTR transcr act 15*, HuH7 TTR inh -4 and TTR up confirm -1.
For CCCCCNC(=O)C(C)Sc1ccc(Cl)cc1 (stereo not drawn) the results were TTR transcr act 2.
For O=S(=O)(NCCc1csc(-c2cccnc2)n1)c1cccc(F)c1 the results were TTR transcr act 2.
COC(=O)C(CCCCNC(=O)OCc1ccccc1)NC(=O)CN (stereo not drawn) was read as TTR transcr act 1.
For O=C(O)CCc1ccccc1OC(=O)c1ccccc1 the results were TTR transcr act 1.
`COP(=O)(OC)C(NC(=O)OCc1ccccc1)C(C)C` (stereo not drawn) gave TTR transcr act 0.
For CCOC(=O)N1CCN(c2cc(=O)n(-c3ccccc3C)c(=O)[nH]2)CC1 the results were TTR transcr act -1.
`Cc1ccc(Nc2c3c(nc4ncnn24)CCC3)cc1` gave TTR transcr act 20*, HuH7 TTR inh 24* and TTR up confirm -1.
For O=C(Cc1cc(=O)[nH][nH]1)N/N=C/c1cccc(Cl)c1Cl the results were TTR transcr act 23*!, HuH7 TTR inh -13 and TTR up confirm 0.
Screening Fc1cc(F)cc(NC(=S)Nc2ccccc2N2CCOCC2)c1 returned TTR transcr act 12*, HuH7 TTR inh -3 and TTR up confirm -1.
For CCN(C(=O)CSc1ccc2ccccc2c1)C1CCS(=O)(=O)C1 (stereo not drawn) the results were TTR transcr act 2.
Cn1c(=O)c2c(nc(CN3CCN(C(=O)c4ccco4)CC3)n2CCCO)n(C)c1=O was read as TTR transcr act 2.
CC1CCN(C(=S)c2cn(Cc3cccc(F)c3)c3ccccc23)CC1 was read as TTR transcr act 10*, HuH7 TTR inh -17 and TTR up confirm 0.
`Cc1nc(NS(=O)(=O)c2ccccc2)sc1C(=O)N/N=C/c1ccccc1` gave TTR transcr act 0.
For Cc1cc(NC(=O)c2c([N+](=O)[O-])c(C)nn2C)no1 the results were TTR transcr act 4.
For Cc1ccc(CN2CCC(c3nc4ccc(Cl)cc4[nH]3)CC2)cc1 the results were TTR transcr act 1.
O=C([C@H]1O[C@@H](n2ccc(=O)[nH]c2=O)[C@H](O)[C@@H]1O)N1CCN(c2ccc(Cl)cn2)CC1 was read as TTR transcr act -1.
CCCC(C(=O)NC(C)(C)C)N(CC1CCCO1)C(=O)c1snc(C(N)=O)c1N (stereo not drawn) was read as TTR transcr act -1.
C[C@@H]1CN([C@@H](C)CO)C(=O)c2cc(N(C)C)ccc2O[C@@H](C)CCCCO[C@@H]1CN(C)S(=O)(=O)c1cccs1 was read as TTR transcr act 14*, HuH7 TTR inh -6 and TTR up confirm 0.
For Nn1c(-c2ccccc2)nc2ccccc2c1=O the results were TTR transcr act 3.
CC(C)(C)[C@H]1C=C(C(=O)NCc2ccccc2)O[C@@H](OCCCCO)C1 was read as TTR transcr act 19*, HuH7 TTR inh -31 and TTR up confirm 1.
`O=C(CNc1cccc2ccccc12)N/N=C/c1cccc(Oc2ccccc2)c1` gave TTR transcr act 0.
`O=C(O)c1ccc(OCC(F)(F)F)nc1` gave TTR transcr act -1.
CCOC(=O)COc1ccc2c3c(c(=O)oc2c1C)CCC3 was read as TTR transcr act 1.
`CC1(c2ccc(OC(F)F)cc2)NC(=O)N(CC(=O)Nc2ccc3c(c2)OCO3)C1=O` (stereo not drawn) gave TTR transcr act -2.
`CS(=O)(=O)N(CC(=O)N/N=C/c1cc([N+](=O)[O-])ccc1Cl)c1ccccc1` gave TTR transcr act 1.
`N/C(=N\OC(=O)c1ccc(F)cc1)c1ccccc1` gave TTR transcr act 0.
CC1CCCC(NC(=O)CCCn2c(=S)[nH]c3ccccc3c2=O)C1C (stereo not drawn) was read as TTR transcr act 2.
`O=C(CN1C(=O)c2ccccc2S1(=O)=O)NCc1ccccc1` gave TTR transcr act 1.
Screening O=C(NCCNc1nccc(C(F)(F)F)n1)c1cccc(C(F)(F)F)c1 returned TTR transcr act -2.
Screening NC(=O)C1CCN(c2ccc([N+](=O)[O-])cc2Cl)CC1 returned TTR transcr act -1.
For COc1ccc2c3c1OC1CC(O)C=CC31CCN(C)C2 (stereo not drawn) the results were TTR transcr act 12*, HuH7 TTR inh -10 and TTR up confirm 0.
Screening C=CCOc1ccc(/C=C2\SC(=S)N(C(C(=O)O)c3ccccc3)C2=O)cc1 (stereo not drawn) returned TTR transcr act 0.
For COc1cc(NC(=O)CSc2ccc(-c3ccco3)nn2)cc(OC)c1 the results were TTR transcr act 3.
For COC(=O)C1=C(C)NC(=O)C1(NC(=O)c1ccncc1)C(F)(F)F (stereo not drawn) the results were TTR transcr act -1.
`CCN1C(=O)CC(N2CCN(c3ccc(C(=O)c4ccncc4)cc3)CC2)C1=O` (stereo not drawn) gave TTR transcr act -1.
Screening COc1ccc(OC)c(N(CC(=O)N2CCCC2)S(=O)(=O)c2ccc(C)cc2)c1 returned TTR transcr act 5.
For O=C(O)CCc1nc(-c2cccs2)no1 the results were TTR transcr act -1.
`Cc1cccc(-n2ncc3c(N(C)C4CCCCC4)ncnc32)c1` gave TTR transcr act -3.
For CCOC(=O)CC(=O)CSc1nc2c(sc(=S)n2-c2ccc(OCC)cc2)c(=O)[nH]1 the results were TTR transcr act 2.
Screening O=C(NCCN1CCOCC1)c1c[nH]c2ccc(S(=O)(=O)N3CCOCC3)cc2c1=O returned TTR transcr act 0.
For Fc1ccc(Nc2nc(N3CCOCC3)nc(N3CCOCC3)n2)cc1 the results were TTR transcr act 1.
Cc1c(Cl)cccc1NC(=O)c1ccco1 was read as TTR transcr act 0.
For O=C(NCc1ccccc1)NC12CC3CC(CC(C3)C1)C2 the results were TTR transcr act 5.
